Assay outcomes from PubChem BioAssay.
Only some compounds are listed: those with a hit (about 2.9% of all), similar ones and a draw of the others.
NadD inh – blocks S. aureus nicotinate mononucleotide adenylyltransferase; purified NadD enzyme, colorimetric absorbance read-out; inhibition, % at 20 µM; 360,000 tested, 0.78% active; AID 602399; in the data active = inhibition above about 26%
B2AR ag – human beta-2 adrenergic receptor agonism by FAP; Am2.2-beta2AR cells, FAP receptor internalization, flow cytometry; response, % (no concentration beside the values); P07550; 340,000 tested, 0.43% active;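 active = response above a set limit, near 3 SD of response in nonfluorescent compounds, cut at about 42% in these data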
Granule exo inh – lytic granule exocytosis inhibition. TALL-104 LAMP-1 surface exposure, flow cytometry; cells stimulated with thapsigargin and PMA. inhibition, % at 10 µM. 360,000 tested, 0.66% active. AID 651702;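 active = inhibition above about 55%, limit read from the data; inconclusive = no clear call, values can overlap the other calls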
PP1 inh – blocks human PP1-alpha phosphatase, a PP5 counter-screen. P62136. purified PP1alpha, OMFP fluorescence. inhibition, % at 6.7 µM. 320,000 tested, 0.9% active. AID 2235;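 active = inhibition above the mean inhibition of all tested compounds plus 3 SD, computed separately for each screening campaign, cut at about 15% in these data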
Target sequence (P62136 whole entry, looked up): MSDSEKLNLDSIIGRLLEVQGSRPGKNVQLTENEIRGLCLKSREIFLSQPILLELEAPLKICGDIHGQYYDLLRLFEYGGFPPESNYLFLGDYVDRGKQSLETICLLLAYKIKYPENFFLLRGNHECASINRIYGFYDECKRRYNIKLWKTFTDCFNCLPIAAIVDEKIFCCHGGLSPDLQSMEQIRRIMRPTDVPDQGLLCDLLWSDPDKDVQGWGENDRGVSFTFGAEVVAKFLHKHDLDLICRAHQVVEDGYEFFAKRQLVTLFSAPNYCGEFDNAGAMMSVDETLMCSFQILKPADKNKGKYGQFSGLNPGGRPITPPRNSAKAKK
GRK2 inh – blocks RNA aptamer binding to human GRK2 | P25098 | bead flow cytometry, FAM-aptamer displacement from GRK2 | inhibition of aptamer binding, % at 10 µM | 330,000 tested, 0.59% active;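 active = inhibition of aptamer binding above 40%, roughly 3 SD of noise, on plates passing a quality check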;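 note: median bead fluorescence of bound FAM aptamer so fluorescent compounds give negative values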
GRK2 inh confirm – confirmation of human GRK2 inhibitors displacing RNA aptamer. shares compounds with GRK2 inh. bead-bound GRK2, FAM-aptamer displacement, flow cytometry. aptamer displacement, % at 10 µM. 2,000 tested, 4% active;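 active = aptamer displacement above 40%, near three times the noise of non-fluorescent compounds, on plates passing quality checks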;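 note: negative values mostly reflect intrinsic compound fluorescence rather than true enhancement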
Aptamer quench SP – quenches fluorescent RNA aptamer, GRK2 hit artifact | shares compounds with GRK2 inh | Carboxyfluorescein RNA aptamer on beads, flow cytometry quenching; stronger effect = lower value | fluorescence response (% of DMSO), % at 10 µM | 2,000 tested, under 10 active | AID 504580;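 active = compounds that quench the bead-bound fluorescent RNA probe, cutting fluorescence to under half of the solvent control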;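 note: counterscreen run without GRK2 so only probe quenching by compound is measured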
GRK2 confirm 2 – human GRK2 inhibition confirmation, cherry pick 2. shares compounds with GRK2 inh. 360 tested, under 10 active. bead-bound GRK2, FAM-aptamer displacement, flow cytometry. inhibition of aptamer binding, % at 10 µM. AID 504782;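 active = inhibition of aptamer binding above 40%, about triple the noise seen with nonglowing compounds, on plates passing quality control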;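 note: negative values mostly come from compounds that fluoresce themselves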
FAM quench SP – aptamer fluorescence quenching in GRK2 counter-screen. shares compounds with GRK2 inh. carboxyfluorescein RNA aptamer beads, flow cytometry quenching; stronger effect = lower value. 360 tested, under 10 active. fluorescence response vs DMSO, % at 10 µM;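 active = response vs DMSO under 50%, meaning signal dropped by over half, treated as fluorescence quencher; inconclusive = no clear call, values can overlap the other calls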;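 note: labelled aptamer on streptavidin beads without GRK2 as a quench counter-screen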
Large screens that a line does not name were inactive (follow-up assays come after a bar, where shown).

CCc1c(O)nc(SCC(=O)NCc2ccco2)[nH]c1=O	none | GRK2 confirm 2 inactive | FAM quench SP inactive
CC(=O)c1ccc(OCCCC(=O)NCc2nnc3ccccn23)cc1	none (no result: PP1 inh, GRK2 inh)
CC(C(=O)O)n1c2ccccc2c2cnn(C)c(=O)c21 (centres undefined)	GRK2 inh 95 (no result: PP1 inh) | GRK2 inh confirm inactive | Aptamer quench SP inactive
CC1=C(C(=O)Nc2cc(C(=O)N(C)Cc3ccccc3)ccc2C)SCCO1	none | GRK2 inh confirm inactive | Aptamer quench SP inactive
CC1(C)CC(NC(=S)Nc2ccc(S(N)(=O)=O)cc2)CC(C)(C)N1	GRK2 inh 72.0 | GRK2 inh confirm inactive | Aptamer quench SP inactive
COc1cccc2c1C(=O)c1c(O)c3c(c(O)c1C2=O)C[C@@](O)(C(C)=O)C[C@@H]3O[C@H]1C[C@H](N)[C@H](O)[C@H](C)O1	none (no result: PP1 inh, GRK2 inh)
Cc1c(NS(=O)(=O)c2cccc(C(=O)NCc3ccccc3Cl)c2)c(=O)n(-c2ccccc2)n1C	none (no result: PP1 inh, GRK2 inh) | GRK2 inh confirm inactive | Aptamer quench SP inactive
O=C(CCS(=O)(=O)c1cccc2nonc12)NCc1ccc(Cl)cc1	none
CCOC(=O)c1c(NC(=O)COC(=O)Cc2n[nH]c(=O)c3ccccc23)sc(C(=O)NC)c1C	none (no result: PP1 inh)
CC1CCN(CCCNC(=O)c2ccc(CSCc3cccc(Cl)c3)o2)CC1	none
O=C(NCc1ccccc1)c1cccc(NC(=O)C2CCCC2)c1	none (no result: PP1 inh, GRK2 inh) | GRK2 inh confirm inactive | Aptamer quench SP inactive
CC1Cc2nc(SCC(=O)N3CCCC3)n(C)c(=O)c2S1 (centres undefined)	GRK2 inh 100 | GRK2 inh confirm inactive | Aptamer quench SP inactive
COc1ccc(OC)c(CNC(=O)c2ccc(C)c(NC(=O)C3=C(C)OCCS3)c2)c1	none | GRK2 inh confirm inactive | Aptamer quench SP inactive
O=C(NC1CC1)c1cccc2c1C(=O)c1ccc(N3CCC(Cc4ccccc4)CC3)cc1S2(=O)=O	GRK2 inh 73 (no result: PP1 inh) | GRK2 confirm 2 inactive | FAM quench SP inactive
CC(C)NC(=O)C(c1ccc(F)cc1)N(Cc1ccco1)C(=O)CCC(=O)Nc1ccccn1 (centres undefined)	none
Nc1cc(N)nc(CS)n1	none
O=C(Cc1ccccc1)Nn1cnc2ccccc21	GRK2 inh 55 | GRK2 inh confirm inactive | Aptamer quench SP inactive
O=C(NCc1ccccc1)c1cccc(NC(=O)C2CCC2)c1	none (no result: PP1 inh, GRK2 inh) | GRK2 inh confirm inactive | Aptamer quench SP inactive
NC(CSC(c1ccccc1)(c1ccccc1)c1ccccc1)C(=O)O (centres undefined)	none (no result: PP1 inh, GRK2 inh)
OCCN(Cc1ccccc1)CC1CC2C=CC1C2 (centres undefined)	GRK2 inh 46 | GRK2 inh confirm inactive | Aptamer quench SP inactive
Cc1cccc(C(O)c2ncc(-c3cccc(C(F)(F)F)c3)[nH]2)c1C (centres undefined)	none (no result: B2AR ag, PP1 inh, GRK2 inh)
COc1ccc(N(C(=O)c2ccco2)C(C(=O)NC2CCCC2)c2ccncc2)cc1 (centres undefined)	GRK2 inh 83 | GRK2 inh confirm inactive | Aptamer quench SP inactive
CC(C)c1nnc(NC(=O)CCS(=O)(=O)Cc2ccccc2)s1	none
CCCCN1CC(COC)Oc2cccc(F)c2S1(=O)=O (centres undefined)	none (no result: PP1 inh, GRK2 inh)
COc1ccc(N2CCN(c3ncnc4scc(-c5ccccc5)c34)CC2)cc1	none
O=C(c1ccccn1)C1CCCN(Cc2cn[nH]c2-c2cc3ccccc3o2)C1 (centres undefined)	GRK2 inh 90 | GRK2 inh confirm inactive | Aptamer quench SP inactive
CN(C(=O)Cc1c(C(=O)O)n(C)c2ccccc12)c1ccc(Cl)cc1	none | GRK2 inh confirm inactive | Aptamer quench SP inactive
CCOC(=O)c1ccccc1NC(=O)COC(=O)c1ccccc1C(=O)N(C)c1ccccc1	GRK2 inh 44 | GRK2 inh confirm inactive | Aptamer quench SP inactive
O=C(Nc1nccs1)C(Br)C(Br)c1ccccc1 (centres undefined)	none
CN(CCOc1ccccc1)C(=O)C1CCC(=O)N(CCc2ccc(Cl)cc2)C1 (centres undefined)	none (no result: PP1 inh) | GRK2 inh confirm inactive | Aptamer quench SP inactive
